Results as given in PubChem BioAssay AID651784 (National Center for Advancing Translational Sciences (NCATS), 2012).
Inconclusive results are not listed. Activity calls are given as the source filed them. The call rests on the fitted dose curve; in most records, active means well fitted inhibition curve with a large enough effect; inconclusive means small, poorly fitted or top-dose-only effect; inactive means no such curve, though single readings can be large or run the other way.

Experiment: Acumen qHTS Assay for Inhibitors of the mTORC1 Signaling Pathway in MEF (Tsc2-/-, p53-/-) Cells: Hit Validation;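 further: phospho-rpS6 Ser235/236 immunofluorescence normalized to propidium iodide cell count; nearly all actives have a fitted effect of over 65% in size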;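 on activity change, negative = inhibition: cells exposed to compound for 24 hours; plate controls were DMSO for no effect and 7.5 nM rapamycin control for full effect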
Conditions: Acumen imaging; activity change, negative = inhibition: at 37.3 µM (top of the series)
Potency means the concentration at half of the fitted maximal effect.

Row | Compound | Potency | activity change, negative = inhibition
1 | CCCCS(=O)(=O)c1nc(-c2ccc(Br)cc2)cc(-c2ccccc2)c1C#N | 6.56 µM (active) | 
2 | Cc1ccc2c(c1)C(=O)C(=O)N2Cc1ccc(OC(C)C)cc1 | 0.0736 µM (active) | 
3 | Cc1nn(CCCC(=O)NCc2ccccc2)c(=O)c2c1sc1ccccc12 |  | 13.7%
4 | Cc1cc(C)c(NC(=O)C2CCN(c3nc4ccccc4n4cccc34)CC2)c(C)c1 | 14.7 µM (active) | 
5 | Cc1cccc(OCC(=O)Nc2ccc(-c3nc4cc(C)ccc4o3)c(O)c2)c1 | 6.56 µM (active) | 
6 | Cc1cccc(N2CCN(C(=O)C3CCN(C(=O)c4cc5sccc5n4C)CC3)CC2C)c1 (configuration not stated) |  | -39.1%
7 | Cn1nnnc1SCCCNCc1ccccc1OCc1ccc(Cl)cc1 |  | -60%
8 | COc1ccc(Cn2c(C(=O)O)c(CNCc3ccc(SC)cc3)c3ccc(OC)cc32)cc1 |  | -12.2%
9 | CCN(CCCNC(=O)c1cc2c(=O)[nH]c3ccc(C)cc3c2s1)Cc1ccccc1 |  | -139%
10 | O=c1c(-c2cc(-c3ccc(F)cc3)nc3c2COc2ccc(Cl)cc2-3)coc2ccc(F)cc12 |  | 7.23%
11 | CC(C)S(=O)(=O)c1oc(-c2cccs2)nc1S(=O)(=O)c1ccc(F)cc1 | 0.736 µM (active) | 
12 | CCOc1c(Br)cc(C2CC(=O)Nc3cc4c(cc32)OCO4)cc1OC (configuration not stated) |  | -47.7%
13 | CCc1ccc(-c2nc(CSCC(=O)NCc3ccc(C)cc3)c(C)o2)cc1 |  | 4.67%
14 | CCN1CCOC(=O)C1CC(=O)Nc1ccc(Br)cc1 (configuration not stated) |  | -3.02%
15 | CCCCN(CCCNC(=O)c1cc(Nc2cccc(SC)c2)nc2ccccc12)Cc1ccccc1 |  | -95.1%
16 | Cc1cc(C)c(-c2n[nH]c3c2C(c2ccccc2F)N(Cc2ccco2)C3=O)c(O)c1 (configuration not stated) |  | 2.41%
17 | CC1C(=O)N2CCCc3cc(S(=O)(=O)Nc4ccc(Br)cc4F)cc1c32 (configuration not stated) | 4.65 µM (active) | 
18 | Cc1ccccc1Oc1nc2ccccn2c(=O)c1/C=C(\C#N)c1nc2ccccc2[nH]1 |  | 2.47%
19 | COc1ccccc1NC(=O)c1sc(-c2ccc(Cl)cc2)cc1N |  | 1.3%

Row | Compound | Potency | activity change, negative = inhibition
20 | COc1cc(Nc2nc(SCC(=O)c3ccc(Cl)c(Cl)c3)nc3ccccc23)cc(OC)c1 |  | -51.7%
21 | Cc1ccc(O)c(C(CC(=O)NCC2(c3ccccc3)CCCC2)c2ccccc2)c1 (configuration not stated) |  | 2.09%
22 | Cc1ccc(NC(=O)CCS(=O)(=O)c2ccc3nc(C)sc3c2)cc1 |  | -65.5%
23 | CC(C)c1nnc(NC(=O)c2nc(S(=O)(=O)Cc3ccccc3)ncc2Cl)s1 |  | -86.2%
24 | CCC(C)n1c(SCc2c(F)cccc2Cl)nc2ccsc2c1=O (configuration not stated) |  | -45.2%
25 | CCOC(=O)c1ccc(-c2ccc(/C=C(\C#N)c3nc4ccc(C)cc4[nH]3)o2)cc1 | 4.14 µM (active) | 
26 | COc1ccc(OCC(=O)NCc2ccc3c(c2)CCN3C(=O)c2cccc(C)c2)cc1 |  | -87.8%
27 | O=C(NCc1ccccc1)c1nc(S(=O)(=O)Cc2ccccc2)ncc1Cl | 5.85 µM (active) | 
28 | NS(=O)(=O)c1cc(C(=O)O)c(NCc2ccco2)cc1Cl |  | 34.6%
29 | CCOc1ccccc1NC(=O)Cn1c(=O)n(CCC(=O)NCc2ccc3c(c2)OCO3)c(=O)c2ccccc21 |  | -23.6%
30 | Cc1cc(C)c(NC(=O)Cn2c(=O)n(Cc3ccc(C(=O)NCc4ccc5c(c4)OCO5)cc3)c(=O)c3ccccc32)c(C)c1 | 5.85 µM (active) | 
31 | CS(=O)(=O)c1ncc(Cl)c(C(=O)N(Cc2ccc(Cl)cc2)Cc2ccco2)n1 |  | -102%
32 | CCOc1ccccc1NC(=O)N(Cc1ccc(F)cc1)C1CCN(CC)CC1 |  | -15.8%
33 | O=C(Nc1cccc(C(F)(F)F)c1)c1cnn(-c2cccc(F)c2)c1C1CCNCC1 |  | -13.8%
34 | Cc1ccc(C)c(NC(=O)c2nc(S(=O)(=O)Cc3ccc(F)cc3)ncc2Cl)c1 |  | -90.5%
35 | CCC1=Nc2cc(C(=O)NC3CCC(C)CC3)ccc2Sc2ccc(C)cc21 (configuration not stated) | 1.47 µM (active) | 
36 | CCOC(=O)c1c(NC(=O)c2cc(CC)on2)sc(C(C)=O)c1C |  | 12%
37 | CCN1CCC(N(Cc2ccc(F)cc2)C(=O)Nc2ccc(C)c(F)c2)CC1 |  | 5.5%
